EBV LMP1 NFkB – inhibitors of Epstein-Barr LMP1-induced NF-kappaB reporter; actives 0.69% (n = 350,000); AID 504558; LMP1-induced NF-kappaB luciferase reporter cells, luminescence; inhibition, % at 12.5 µM; in the data active = inhibition above about 41%; inconclusive = no clear call, values can overlap the other calls;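 also: 0% = neutral control wells and 100% = reference inhibitor control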
TROY signal inh – TROY signaling inhibition; Q293 LMP1-TROYcd NF-kB luciferase reporter, 4 h; inhibition, % at 10 µM; actives 0.98% (n = 360,000); AID 1347056;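 active = compounds whose plate-normalised and pattern-corrected inhibition of the luciferase reporter signal at the single screening dose is 50% or more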
LGR2 inh – inhibitors of bursicon-induced Drosophila LGR2 receptor cAMP signaling; actives 0.35% (n = 380,000); AID 720647; HEK293 LGR2, CRE-luciferase, bursicon-stimulated, 4 h; inhibition, % at 9.99 µM;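 active = drop in luminescence signal, shown as inhibition above about 50% in the replicate tests, limit read from the data, passing the limit was not always enough; inconclusive = probably only some replicates passing the limit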;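 also: agonist challenge used bursicon conditioned medium at about half maximal strength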
TWEAK-Fn14 inh – TWEAK-Fn14 signaling inhibition; TWEAK-stimulated Fn14 reporter cells, luciferase luminescence, 8 h; inhibition, % at 10 µM; actives 2% (n = 360,000); AID 1159606; in the data active = inhibition above about 50%
EWS-Fli inh – blocks EWS/Fli oncoprotein-driven transcription; A673 NR0B1-luciferase reporter, viability-normalised; inhibition, % at 12.6 µM; actives 0.67% (n = 350,000); AID 651661;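 active = mean inhibition of at least 50% after viability correction, with every replicate also passing that limit; inconclusive = mean reaches 50% but only one of two replicates passes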;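 also: firefly luciferase signal divided by Alamar Blue viability fluorescence both relative to DMSO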
* hit, by the source's call; ? = inconclusive; . = no result shown; ! = a repeat was not active. This is a sample that favours compounds with a hit; in the whole collection about 2.6% have one here.

SMILES	EBV LMP1 NFkB	TROY signal inh	LGR2 inh	TWEAK-Fn14 inh	EWS-Fli inh
COc1ccc(/C=C/C(=O)c2c(O)n(CCC3=CCCCC3)c(=O)[nH]c2=O)cc1	-8	16	-1	46	35
Nc1c(C(=O)NC2CCCC2)c2nc3ccccc3nc2n1CC1CCCO1 (stereo unspecified)	8	13	.	24	.
Oc1c(Cl)cc(Cl)cc1CN1CCN(Cc2ccccc2)CC1	-2	29	2	-2	-1
Cc1cc(C)cc(N2C(=O)NC(=O)/C(=C/c3cccn3-c3ccc(Cl)cc3)C2=O)c1	-10	69*	?	104*	32
COC(=O)[C@H]1[C@H](CO)[C@H]2Cn3c(ccc(-c4ccccc4)c3=O)[C@@H]1N2CC1CC1	.	.	-9	.	-3
COC(=O)[C@@H]1[C@@H](CO)[C@@H]2Cn3c(ccc(-c4ccccc4F)c3=O)[C@H]1N2	.	.	-13	.	-3
CCCCCN1C(=O)c2cc(OC)ccc2[C@@]2(C(=O)OCC)Cc3cc(OC)ccc3[C@@H]12	.	36	40	62*	11
CNc1ccc2oc(C[C@H]3O[C@@]4(CC[C@H]3C)O[C@H]([C@H](C)C(=O)c3ccc[nH]3)[C@H](C)C[C@H]4C)nc2c1C(=O)O	70*	53*	-10	104*	43
COc1cc2cc(C(=O)N3CC(COS(C)(=O)=O)c4ccc(O)cc43)[nH]c2c(OC)c1OC (stereo unspecified)	90*	72*	.	108*	.
COc1ccccc1CN1[C@H](CO)[C@H](c2ccccc2)C12CN(C(=O)Cc1ccccc1)C2	.	.	5	.	-2
CN(C)C(=O)O/N=C(\N)COc1ccc(C(C)(C)C)cc1	-14	-30	-10	-55	57*
CC[C@]12CCN(CC3(O)CC3)C(Cc3ccc(O)cc31)C2(C)C	.	.	10	.	-5
CCOC(=O)[C@]12Cc3cc(C)ccc3[C@H]1N(Cc1ccccc1)C(=O)c1cc(OC)ccc12	.	17	47	16	20
O=C(Cc1ccccc1)N1C[C@@H]2[C@H](c3ccccc31)[C@@H](CO)N2Cc1ccccc1	.	.	3	.	4
CC(N)C(=O)NC1C2C(=C(O)CC(O)C2O)C(=O)OC1(C)C(Cl)Cl (stereo unspecified)	85*	78*	99*	96*	?
CC1=CC(C)CC(C)OC(=O)CC(c2ccc(O)cc2)NC(=O)C(Cc2c(Br)[nH]c3ccccc23)N(C)C(=O)C(C)NC(=O)C(C)C1 (stereo unspecified)	-2	70*	82*	4	-25
CSCCC(c1nnnn1-c1c(C)cccc1C)N1CCC(n2c(=O)[nH]c3ccccc32)CC1 (stereo unspecified)	.	36	93*	38	22
O=C(O)[C@H]1[C@H](CO)[C@H]2Cn3c(ccc(-c4ccc(F)cc4)c3=O)[C@@H]1N2CC1CCCCC1	.	.	-1	.	-3
COCC(=O)N1[C@@H]2Cn3c(ccc(C4=CCCC4)c3=O)[C@H]1[C@@H](C(=O)OC)[C@@H]2CO	.	.	-9	.	15
Cc1cc(OCC(=O)N2CCC(C(N)=O)CC2)c2c3c(c(=O)oc2c1)CCCC3	1	5	.	91*	5
CC(=O)O[C@H]1C[C@@H]2OC3C=C(C)CCC3(C)[C@@]1(C)[C@@]21CO1 (stereo partly specified)	91*	78*	102*	97*	27
CC1=C2C[C@H]3[C@@H](CC=C4C[C@@H](O)CC[C@@]43C)[C@@H]2CC[C@]12O[C@@H]1C[C@H](C)CN[C@@H]1C2C (stereo partly specified)	.	.	.	.	5
Nc1ccc(-c2ccccc2)cc1	-10	-19	-29	-15	-17
CCOC(=O)[C@]12Cc3cc(OC)ccc3[C@H]1N(C)C(=O)c1cc(OC)ccc12	.	32	?	33	-1
O=C(Cc1ccccn1)N1CCCCN2[C@@H](CO)[C@H](c3ccc(C#Cc4ccccc4)cc3)[C@@H]2C1	.	.	-1	.	-1
CC1(C)C[C@H]2C=C(C=O)[C@]3(C=O)C[C@]3(C)[C@H]2C1	-83	7	.	84*	28
CN(Cc1cccc(-c2ccncc2)c1)C(=O)Oc1ccccc1Cl	.	49	.	75*	.
CCC(C)(O)C(=O)OC1C(=O)OC2CC3C(C)=CC(O)C(O)C3(C)C3C4(O)OCC23C1C(C)C4O (stereo unspecified)	.	44	32	92*	23
Clc1ccc(COC(Cn2ccnc2)c2ccc(Cl)cc2Cl)cc1 (stereo unspecified)	-5	10	24	-16	12
NC(=O)c1cn(C2OC(CO)C(O)C2O)c2ncnc(N)c12 (stereo unspecified)	81*	40	71*	89*	55*!

Screens as filed in PubChem.
